# Autofluor counter: compound fluorescence in toxin protease inhibitor counterscreen | fluorescence intensity (test concentration not listed) | compound autofluorescence counterscreen, microsphere flow cytometry; hits give high values | 3.1% of 360,000 active; in the data active = fluorescence intensity above about 16000; inconclusive = no clear call, values can overlap the other calls
# BoNT-A LC inh2: BoNT A light chain protease inhibition; multiplex microsphere protease substrate cleavage, flow cytometry; inhibition, % at 10 µM; 0.17% of 360,000 active; also: plate controls were buffer without enzyme for full effect and enzyme alone for no effect
# BoNT F protease: BoNT F light chain protease inhibition | Multiplex microsphere protease cleavage assay, flow cytometry | inhibition, % at 10 µM | 0.22% of 360,000 active | AID 588497; in the data active = inhibition above about 35%, passing the limit was not always enough; inconclusive = no clear call, values can overlap the other calls; also: plate controls were buffer without enzyme for full effect and enzyme alone for no effect
# Mtb FBA inh: Mtb fructose-bisphosphate aldolase inhibition | P9WQA3 | purified M. tuberculosis FBA, fluorescence read-out | inhibition, % at 1 µM | 2.3% of 360,000 active | AID 588726; in the data active = inhibition above about 27%;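 also: 0% = vehicle and 100% = reference inhibitor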
# Target sequence (P9WQA3 whole entry, looked up): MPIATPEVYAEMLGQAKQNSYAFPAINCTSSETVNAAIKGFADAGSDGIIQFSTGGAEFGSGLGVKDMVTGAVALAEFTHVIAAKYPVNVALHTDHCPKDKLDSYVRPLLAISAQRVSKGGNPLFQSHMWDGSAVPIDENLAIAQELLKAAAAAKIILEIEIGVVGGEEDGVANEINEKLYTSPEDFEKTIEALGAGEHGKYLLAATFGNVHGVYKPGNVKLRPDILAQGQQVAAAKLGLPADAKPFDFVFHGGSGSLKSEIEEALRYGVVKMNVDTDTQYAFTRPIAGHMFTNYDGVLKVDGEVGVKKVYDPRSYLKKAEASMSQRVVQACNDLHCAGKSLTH
# Anthrax LF prot: blocks Bacillus anthracis lethal factor protease. P15917. multiplex microsphere protease cleavage assay, LF. inhibition, % at 10 µM. 0.12% of 360,000 active. AID 588501; also: plate controls were buffer without enzyme for full effect and enzyme alone for no effect
# GDH-TPI counter: counter-screen for M. tuberculosis FBA inhibitors: GDH-TPI coupled enzymes. GDH-TPI coupled enzyme counterscreen, NADH absorbance. 1.2% of 360,000 active. inhibition, % at 4.8 µM; in the data active = inhibition above about 30%;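 also: 0% = DMSO wells and 100% = wells lacking the enzyme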
# The depositor's hits bear a star; ? = inconclusive; . = not tested or not shown; + = active, no number. Sampled rows, rich in hits. Any-hit rate of the full collection: about 6.7%. Rule as the data show it, unless noted: active = inhibition above about 30%; inconclusive = no clear call, values can overlap the other calls; inactive = below that.
SMILES,Autofluor counter,BoNT-A LC inh2,BoNT F protease,Mtb FBA inh,Anthrax LF prot,GDH-TPI counter
CCCSc1cc(=O)n(-c2ccccc2)nc1C(=O)O,1895,0,-1,0,-1,1
Cc1ccc(C(=O)NNC(=O)CSc2nnc3c(n2)[nH]c2ccc(F)cc23)cc1,9867,0,0,2,-9,11
Cc1nn(Cc2noc(C(=O)NCc3ccc4c(c3)OCO4)n2)c(C)c1Br,5767,0,-2,2,2,-5
CC(C)CC(=O)NC(=S)NNC(=O)c1ccc([N+](=O)[O-])cc1,2284,0,-5,1,0,15
OC1(c2ccc(F)cc2)CCNC1 (stereo not drawn),23064*,0,-1,0,-1,7
CCN(CC)CCCNC(=O)CC1Oc2ccc(C)cc2NC1=O (stereo not drawn),5852,1,-5,-2,0,0
CCOC(=O)C1(CCOc2ccccc2)CCN(Cc2ccc(O)c(OC)c2)CC1,4934,-1,19,1,-6,-3
CCN(CC)c1ccc(/C=N/NC(=O)c2cc3ccccc3[nH]2)cc1,.,.,.,10,.,32*
CCN(CC)CCCNc1oc(/C=C/c2ccccc2)nc1C#N,5726,1,-1,+,-1,28
S=c1[nH]nc(C2CCCCC2)n1/N=C/c1ccncc1,2669,0,-4,1,-1,3
CCOC(=O)CSc1nc2c(sc(=S)n2Cc2ccco2)c(=O)n1-c1ccc(F)cc1,16594*,?,-5,1,-5,12
Cc1nc(NS(=O)(=O)c2cccc([N+](=O)[O-])c2)sc1C(C)(C)C,4347,1,-13,4,-5,7
N#C/C(=C\c1ccc([N+](=O)[O-])cc1)C(=O)Nc1ccccc1O,3145,0,-4,-1,-1,3
O=C(CCc1ccc(S(=O)(=O)N2CCOCC2)cc1)Nc1nc(COc2ccccc2)cs1,22376*,2,0,0,-1,5
O=C(CC(=O)c1ccccc1)CS(=O)(=O)c1ccccc1,3858,0,-9,-4,-11,41*
Oc1ccc(Cl)cc1CNCC1CCCO1 (stereo not drawn),20694*,-4,-7,0,-2,-1
O=C(Nc1ccccc1)N1CCC(C(=O)N(Cc2ccco2)Cc2cccs2)CC1,20994*,?,4,0,-3,5
Cc1cc(=O)oc2cc(OCC(=O)NC3CCCC3)ccc12,5600,0,-5,16,-4,-9
CCOc1cc2c(cc1/C=C(/C#N)c1ccc(C(=O)O)cc1)OCO2,4694,0,4,-4,0,2
COc1ccc(/C=C(\C#N)C(=O)N=CN(C)C)cc1,2549,0,6,-1,2,10
Cn1c(CN2CCCCC2)nc2cc(NC(=O)c3ccc(Cl)cc3)ccc21,20694*,5,5,4,2,4
COc1cccc(C(C(=O)NC2CCCCC2)N(C(=O)Cc2cccs2)c2ccc(-n3cnnn3)c(OC)c2)c1 (stereo not drawn),22984*,0,2,2,-1,-12
Cc1c(Cl)ccc2c1NC(=O)[C@]21N[C@@H](Cc2ccccc2)[C@H]2C(=O)N(c3ccc(F)cc3)C(=O)[C@H]21,23930*,?,-1,-3,-2,1
CC(/C=C1\SC(=O)N(CC(=O)Nc2cccc(O)c2)C1=O)=C\c1ccccc1,10699,-1,-22,2,-7,33*
Cc1cccc(/C(N)=N/OC(=O)Cc2cccs2)c1,19950*,2,4,0,-2,-6
SMILES,Autofluor counter,BoNT-A LC inh2,BoNT F protease,Mtb FBA inh,Anthrax LF prot,GDH-TPI counter
COc1ccccc1-c1nc(C#N)c(N2CCC(Cc3ccccc3)CC2)o1,3407,-1,6,44*,-10,19
CCn1c2ccccc2c2cc(NC(=O)c3cccc(OC)c3)ccc21,22832*,4,0,4,3,1
Cc1ccccc1NC(=O)c1cccc(S(C)(=O)=O)c1,4707,-1,3,-1,-2,-1
COc1ccc2c(C)cc(SCC(=O)N3CCOCC3)nc2c1,6037,2,36*,3,6,14
CCOc1ccc(S(=O)(=O)NCCC(=O)N2CCC(Cc3ccccc3)CC2)cc1,5690,0,0,-2,-6,-2
COc1ccc(/C=C2\N=C(SC)NC2=O)cc1,2510,0,6,0,-4,14
COC(=O)CC1(c2ccc(OC)cc2)C(=O)c2ccccc2C1=O,4649,?,?,-3,-5,-3
CNC(=O)C(=O)Nc1nc(C23CC4CC(CC(C4)C2)C3)cs1,3660,0,-10,2,-2,2
COC(=O)c1ccc(CS(=O)(=O)c2ccccc2C)o1,23513*,?,1,-2,-2,4
COc1ccccc1S(=O)(=O)Cc1ccc(C(=O)N2CCN(c3cccc(Cl)c3)CC2)o1,9609,1,-1,-7,4,-11
O=C(Nc1cccc(C(F)(F)F)c1)c1cccc(NS(=O)(=O)c2ccc(O)c(C(=O)O)c2)c1,3997,2,?,4,2,4
N/C(=N\OC(=O)C12CC3CC(CC(C3)C1)C2)c1ccccc1,17662*,5,5,-2,-10,-8
COC(=O)Cc1c(C)c2ccc(OCC(=O)N3CCCC3)c(C)c2oc1=O,5890,0,1,151*,-1,22
COc1ccc(C2/C(=C(/O)c3ccccc3)C(=O)C(=O)N2c2ccccn2)cc1 (stereo not drawn),3161,-3,?,1,-11,11
O=C1c2cccc3cccc(c23)C(=O)N1Cc1ccccc1,4260,-1,0,0,-1,7
COc1ccc(-c2c(-c3cc(OC)cc(OC)c3)n(C)c3ccc(-c4cccc5[nH]ccc45)cc23)cc1,3432,0,-2,121*,4,28
COCCNC(=O)[C@H]1N2C(=O)c3c(ccc(OC)c3OC)C2SC1(C)C (stereo partly drawn),3690,-4,-8,3,-18,-4
CCC(=O)Nc1ccc(-c2nnc(-c3ccccc3)o2)cc1,4956,-1,6,+,1,1
CC(=O)c1ccc(NC(=O)/C(C#N)=C/c2ccncc2)cc1,6241,0,-4,1,1,6
COc1ccc(Cl)cc1NC(=O)Nn1cnnc1,16503*,0,-2,-3,-2,8
COC(=O)Nc1ccc(S(=O)(=O)N(CCO)CCO)cc1,22684*,1,2,0,0,-1
O=C(N/N=C/C=C/c1ccccc1)c1cnccn1,4576,-1,3,-5,-2,48*
Cc1cccc(OCC(=O)N/N=C/c2cn[nH]c2-c2ccc(Cl)c(Cl)c2)c1,4555,0,6,1,-4,-1
COc1cccc(OC)c1OCCCOc1c(OC)cccc1OC,4035,0,32,-1,4,-6
CC(=O)Nc1ccc(S(=O)(=O)Nc2nc3ccccc3nc2N2CCCCCC2)cc1,23055*,?,1,10,-2,33*
O=C(Cc1ccccc1)N1O[C@H]2C=C[C@@H]1CC2,3963,0,-6,-1,-8,13
